In the library only some 12% were active in any assay of this set; here they are far more common.
Shiga toxin inh – blocks Shiga toxin action in Vero cells | Vero cells, Shiga toxin protein synthesis inhibition reporter | inhibition, % at 38.7 µM | actives 9.2% (n = 290,000); in the data active = inhibition mostly above about 28%, no sharp cut-off; inactive = mostly below about 43%
Sm TGR inh – blocks Schistosoma mansoni thioredoxin glutathione reductase; AID 485364; purified TGR, DTNB reduction, TNB absorbance 405 nm; Potency, µM (titrated, usually from 114 µM), hits mostly inhibitors; actives 3% (n = 360,000); active = well fitted inhibition curve with a large enough effect; inconclusive = small, poorly fitted or top-dose-only effect; inactive = no such curve, though single readings can be large or run the other way; also: nearly all actives have a fitted effect of over 60% in size
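TGR 20 nM + NADPH 100 uM (dispensed conc.), cpd preinc 15 min RT; start with NADPH (500 uM addition) then DTNB (15 mM addition). Kinetic TNB absorbance, 405 nm filter. Four-parameter Hill fit across titration.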
Cycloheximide cs – counter-screen for Shiga toxin inhibitors: cycloheximide protein synthesis inhibition; actives 12% (n = 300,000); cell reporter, cycloheximide protein synthesis inhibition counterscreen; AID 2314; max response, %; in the data active = max response mostly above about 13%, no sharp cut-off; inactive = mostly below about 14%; also: read at 38.3 µM for the half of the compounds with a filed dose
FMDV inh – antivirals against foot and mouth disease virus; FMDV antiviral cell-based qHTS; Potency, µM (doses to about 57.9 µM), most hits filed as inhibitors; actives 1.2% (n = 410,000); AID 1159524; calls by dose curve; tested in HEK293T cells; also: read-out not given here; nearly all actives have a fitted effect of over 45% in size
Numbers stand for hits; 0 = inactive; ? = inconclusive; - = no result shown; + = active, no number; ! = not confirmed by another sample.

SMILES | Shiga toxin inh | Sm TGR inh | Cycloheximide cs | FMDV inh
CCn1c(C)nc2cc(C(=O)OC(C(F)(F)C(F)F)C(F)(F)C(F)F)ccc21 | 70 | 0 | 45 | 0
Cc1ccc(Oc2ccc(Oc3ccc(C)cc3)nn2)cc1 | 0 | 0 | 0 | 0
CCCN(CCC)CCNC(=O)c1sc2nc3n(c(=O)c2c1C)CCCCC3 | - | 0 | - | 0
Cc1ccc(NC(=O)c2sccc2C)nc1 | 88 | 0 | 49 | 0
S=C(Nc1ccc(Cl)c(Cl)c1)NC1CCCCC1 | + | 0 | 56 | 0
C=C1C(=O)O[C@@H]2C[C@@H](C)[C@@H]3C=CC(=O)[C@@]3(C)[C@@H](O)[C@H]12 | 0 | 25µM | 0 | 8.9µM!
CCOC(=O)c1ccc(NC(=O)C2C3CCCCC32)cc1 (stereo unspecified) | 103.3 | 0 | 42.8 | 0
CN1CCN(C(=O)c2ccc(CS(=O)Cc3ccc(Cl)cc3)o2)CC1 (stereo unspecified) | 0 | 0 | 0 | 0
O=C(c1ccccc1)c1cc2cc(Cl)ccc2[nH]1 | 40 | 0 | 32 | 0
CNC(=O)C1(C)C=CCN1C(=O)c1ccccc1 (stereo unspecified) | 0 | 0 | 0 | 0
Cc1cc(C)c2c(N)c(C(=O)Nc3cccc(C)c3C)sc2n1 | 0 | 0 | 12 | 0
COc1ccc(/C=N/N=C(\N)c2nonc2N)cc1 | 44 | 0 | 0 | 0
CCn1c(C)nc2cc(C(=O)NNC(=S)Nc3ccc(Cl)cc3)ccc21 | 0 | 0 | 22 | 0
O=C(Nc1ccc(Nc2ccccc2)cc1)C1CC1 | 0 | 0 | 21 | 0
CCc1cccc(CC)c1NC(=O)c1c(C)oc2ccc(O)c(CN3CCN(C)CC3)c12 | - | 0 | - | 0
CCN1CCN(c2cc(C)c3cc(NC(=O)/C=C/c4ccc(OCCC(C)C)cc4)ccc3n2)CC1 | - | 0 | - | ?
CC(C)(c1ccccc1)c1ccc(OCc2ccc(C(=O)O)o2)cc1 | - | 0 | - | 0
Cc1ccc(CNC(=O)CCCn2c(=O)c3ccccc3n(CC(=O)C(C)(C)C)c2=O)cc1 | - | 0 | - | 0
Cc1c(C(=O)N2CCCC2)sc2ncnc(NCCCN3CCOCC3)c12 | - | - | - | 0
COCCn1c(C)cc(O)c(C(c2ccc(C)cc2)N2CCCCC2)c1=O (stereo unspecified) | - | 8.9µM | - | 0
COc1ccc(NC(=O)Cn2c(=O)n(-c3ccc(Cl)cc3)c(=O)c3c(C)c(C(=O)N(C)C)sc32)cc1Cl | - | 0 | - | 0
CCOC(=O)N1CCC(NC(=O)CSCc2nc(-c3sccc3C)oc2C)CC1 | 0 | 40µM | 0 | ?
O=C(Nc1ccc(F)cc1)Nc1cccnc1Cl | 58 | 0 | 35 | 0
Cc1ccc(-c2ccc(C(=O)NCCCNC(=O)c3cnccn3)o2)cc1Cl | 0 | 31.6µM | 0 | 0
Cc1ccc(NC(=O)CNCC2CCCCC2)cc1S(=O)(=O)N(C)C | 0 | 0 | 0 | 0
SMILES | Shiga toxin inh | Sm TGR inh | Cycloheximide cs | FMDV inh
CCn1c(C)nc2cc(C(=O)NNC(=S)Nc3ccccc3)ccc21 | 71 | - | 32 | 0
C#CCNC(=O)C1=C[C@@H](c2ccc(Br)cc2)C[C@@H](OCCCCO)O1 | 35 | 0 | 13 | 0
CCOc1ccc(-c2nc(CSCC(=O)NC3CC3)c(C)o2)cc1 | 0 | 0 | 22 | 0
O=C(NNC1=Nc2ccccc2SC1)c1cccc([N+](=O)[O-])c1 | 0 | 0 | 0 | 0
COc1ccc(Br)cc1S(=O)(=O)N1CCCC1 | 54 | 0 | 30 | 0
CSc1ccccc1NC(=O)Nc1ccc(Cl)cc1 | 0 | 0 | 55 | 0
Fc1ccc(NC(=S)NC2CCN(Cc3ccccc3)CC2)cc1 | 0 | - | 0 | 0
CN(C(=O)CSc1nc2ccc(NC(=O)c3cccs3)cc2s1)c1ccccc1 | - | 0 | - | ?
O=C(CCc1nc(-c2ccccc2)no1)N1CCCC1 | 0 | 0 | 0 | 0
S=C(NNc1ccc2ccccc2c1)NC1CCCCC1 | 61 | 0 | 49 | 0
Cc1ccccc1CNC(=O)/C=C\C(=O)O | 0 | 0 | 0 | 0
Cc1cc(NC(=O)c2cccs2)cc(-c2nc3cc(Cl)ccc3o2)c1O | - | 0 | - | 0
CCOc1cc(C2Nc3ccccc3C(=O)N2c2ccccc2)c(Br)cc1OCC(=O)O (stereo unspecified) | 0 | 0 | 0 | 0
CC(C)c1ccc(OCc2ccc(C(=O)N3CCCC3)o2)cc1 | 155 | ? | 111 | 0
CC(C)Nc1nnc(SCC(=O)Nc2sccc2C#N)s1 | - | 0 | - | 0
CCOc1ccc(OCC)c(NS(=O)(=O)c2c(C(=O)N3CCCCCC3)c(C)n(C)c2C)c1 | - | 0 | - | 0
O=C(NNC(=O)c1cc2ccccc2cc1O)c1cccs1 | 109 | 0 | 45 | 0
O=C(NN1C(=O)C2C3C=CC(O3)C2C1=O)c1cccc(O)c1 (stereo unspecified) | 0 | 20µM | 0 | 0
Cc1ccnc(SCC(=O)Nc2sccc2C#N)n1 | 0 | 0 | 12 | 0
CC1CCCCN1C(=O)c1ccc2c(c1)N(Cc1ccc(F)cc1)C(=O)c1ccccc1S2(=O)=O (stereo unspecified) | - | 0 | - | 0
COC(=O)CCCC1=CC2=C(c3ccccc3)C(=O)C(C)(OC(=O)C3CCCC3)C(=O)C2=CN1CC(C)C (stereo unspecified) | 0 | 0 | 0 | 0
CCOC(=O)CCCCC(=O)c1[nH]c(=O)[nH]c1CSc1nc(C)cc(=O)[nH]1 | 0 | 2.5µM | 0 | -
COc1cc(CCC(=O)OCC(=O)Nc2sccc2C(N)=O)cc(OC)c1OC | - | 0 | - | 18µM
COc1cc(OC)cc(-c2sc3ccccc3c(=O)c2I)c1 | 0 | - | 0 | -
O=C(CCc1nc(-c2ccc(Cl)cc2)no1)NC1CCCCC1 | 0 | 0 | 0 | 0
SMILES | Shiga toxin inh | Sm TGR inh | Cycloheximide cs | FMDV inh
CC(CNC(=O)CCc1nnc(CCC2CCCCC2)o1)c1ccccc1 (stereo unspecified) | 0 | 0 | 21 | 0
O=C(COc1ccc2c(-c3ccccc3)cc(=O)oc2c1)NCCCN1CCOCC1 | 0 | 0 | 12 | 0
CN1C(=O)/C(=C/c2ccccc2F)Sc2ccc(C(=O)NCC3CCCO3)cc21 (stereo unspecified) | 0 | 0 | 0 | 0
CCC(C)c1ccc(OCc2ccc(C(=O)O)o2)cc1 (stereo unspecified) | 105 | 0 | 71 | 11µM
CCn1nc(C)cc1C(=O)Sc1ccc(C)cc1 | 0 | 17.8µM | 0 | 0
CCOc1ccc2c(c1)c(C(C)=O)c(C)n2Cc1ccco1 | 0 | 10µM | 0 | 0
O=C(Nc1cccc2ccccc12)N1CCc2ccccc2C1 | 0 | 0 | 0 | 0
O=C1OCCC1N(C(=O)C1CC1)c1cccc(Cl)c1 (stereo unspecified) | 0 | - | 0 | -
Nc1nc2c(C(=O)N3CCOCC3)nnn2c2ccccc12 | 60.4 | 0 | 21.4 | 0
